# Experimental data as given in PubChem BioAssay (NCI).
# The panel holds about 83,000 compounds, 20% with a hit somewhere; the sample as a whole holds those more often.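 The endpoint reported here, percent growth, reads 100 for growth as untreated, 0 for no net growth and -100 for all cells dead.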 A number with no mark means an inactive call. Calls of active or inactive are those of the source. Rule for the calls: active = growth percent below 10; inactive = the rest. *1 amine or outer side, *2 acyl side, *3 side chain or, on linkers, in order; H or OH if unused. Where a SMILES comes first, the peptide text is derived from it. [ ]: non-standard residue; d: D form. The star is where a group is joined. X5 = CCC(=O)CC1CC(C)CC(C(=O)[*:2])N1[*:1]; X4 = CCCCCCCCC(C)C(=O)*; Aib = CC(C)(N)C(=O)O; X6 = CC(CN(C)CCO)N*
# Key:
# Experiment in all cases: NCI-60 one-dose screen, 48 h (100 = growth as untreated, 0 = no growth, -100 = all killed)
# Conditions in all cases: 10 µM unless noted
# [1] = test system: SR leukemia
# [2] = test system: RPMI-8226 leukemia
# [3] = test system: OVCAR-8 ovarian
# [4] = test system: OVCAR-5 ovarian
# [5] = test system: OVCAR-4 ovarian
# [6] = test system: SK-OV-3 ovarian
# [7] = test system: OVCAR-3 ovarian
# [8] = test system: HS 578T breast
# [9] = test system: NCI/ADR-RES ovarian
# [10] = test system: IGROV1 ovarian
SMILES,growth [1],growth [2],growth [3],growth [4],growth [5],growth [6],growth [7],growth [8],growth [9],growth [10]
O=C1C=CC(O)=CC1=P(c1ccccc1)(c1ccccc1)c1ccccc1,78.8%,74.2%,92.4%,74.7%,94%,91.5%,102%,83.2%,102%,
CCCCCC/C=C1\CCC(CN2CCCC2)C1=O (centres undefined),43.5%,-12.2% (active),106%,135%,109%,110%,,,105%,113%
CN(C)c1ccc(/C=C/c2ccnc3ccccc23)cc1,21%,11.7%,20.2%,84.4%,69.6%,,45.1%,53.5%,29.3%,
CC12CCC(O)CC1=CCC1C2CCC2(C)C3=NN=CC3CC12 (centres undefined),60.1%,96.5%,107%,106%,107%,115%,116%,95.6%,98.6%,
Nc1nc(N)c2cc(Sc3cccc(C(F)(F)F)c3)ccc2n1,-27.1% (active),5.83% (active),31%,45.1%,,63.9%,25.4%,40.4%,17.7%,21.9%
COc1cc([C@@H]2c3cc4c(cc3[C@H](OC3OC5COC(c6ccccc6)OC5C(O)C3O)[C@H]3COC(=O)[C@H]23)OCO4)cc(OC)c1OC (some centres undefined),-25.4% (active),-21.4% (active),29.4%,38.1%,45.3%,83.1%,,,-38.9% (active),-45.7% (active)
Cc1ccc(Nc2ccc(O)c3c2C(=O)c2c(O)ccc(Nc4ccc(C)cc4)c2C3=O)cc1,108%,96.6%,91.4%,106%,111%,108%,113%,103%,107%,
CC(=O)Nc1ccc(C(=O)CCl)cc1,-17.9% (active),25.2%,92.1%,94.5%,60.6%,,-21.6% (active),19%,84.5%,93.2%
Nc1cc(-c2ccccc2)ccc1O,28.7%,-11.7% (active),62.7%,104%,91.4%,113%,,,88.4%,115%
NNc1cccc([N+](=O)[O-])c1,35%,90.9%,78%,94.8%,107%,,,106%,76.3%,83%
O=[N+]([O-])c1ccc(Oc2ccccc2Cl)c([N+](=O)[O-])c1,1.58% (active),78.4%,93.2%,116%,56.4%,99.8%,,,72.7%,104%
COc1c(C)c2c(c(O)c1C/C=C(\C)CCC(=O)O)C(=O)OC2,14%,57.8%,11.9%,,44.5%,45.2%,34.4%,72%,31.2%,12.9%
CC(=O)N1CC(=O)NC1=S,91.8%,101%,103%,97.1%,96.5%,,110%,102%,104%,105%
CN1CCC(CN2c3ccccc3Sc3ccccc32)C1 (centres undefined),79.2%,78.7%,,84.1%,94.4%,109%,88.8%,86.1%,85.8%,
COC1CC(C)C(OC)c2cc(O)cc(c2O)NC(=O)/C(C)=C/C=C\C(C)C(OC(N)=O)/C(C)=C\C(C)C1OC (centres undefined),-5.85% (active),1.65% (active),,27.2%,-39.9% (active),16.1%,,,-67.2% (active),-0.486% (active)
S=c1[nH]c2cc(Cl)ccc2s1,106%,,103%,98.6%,106%,102%,102%,,105%,105%

SMILES,growth [1],growth [2],growth [3],growth [4],growth [5],growth [6],growth [7],growth [8],growth [9],growth [10]
Cc1ccc(NC2=CC(=O)C(=O)c3ccccc32)cc1,25.9%,,25%,-25.4% (active),-0.0623% (active),79.9%,,16.3%,19.3%,17.6%
CCC(C)C(N)C(=O)NC(CC(N)=O)C(=O)NC(CC(C)C)C(=O)NC(CCCCN)C(=O)NC(C)C(=O)NC(CC(C)C)C(=O)NC(C)C(=O)NC(C)C(=O)NC(CC(C)C)C(=O)NC(C)C(=O)NC(CCCCN)C(=O)NC(CCCCN)C(=O)NC(C(=O)NC(CC(C)C)C(N)=O)C(C)CC (centres undefined),85.8%,74.7%,,166%,95.2%,110%,117%,,102%,102%
O=C1/C(=C\c2ccc([N+](=O)[O-])cc2)CS(=O)(=O)C/C1=C/c1ccc([N+](=O)[O-])cc1,0.134% (active),-19.4% (active),,-99% (active),-90.2% (active),-43.3% (active),-90.1% (active),,-80.4% (active),-82.4% (active)
CCCCCCCCC(C)C(=O)N1CCCC1C(=O)N1C(CC(=O)CC)CC(C)CC1C(=O)NC(C)C(=O)NC(C)(C)C(=O)NC(C)(C)C(=O)NC(C(=O)NC(C)C(=O)NC(C)(C)C(=O)NC(C)(C)C(=O)NC(C)CN(C)CCO)C(C)CC (centres undefined) (X4-P[X5]A[Aib][Aib]IA[Aib][Aib]-X6; configuration not given here),-44.2% (active),-42.5% (active),,-82.2% (active),-12.9% (active),-23.8% (active),-54.6% (active),,-36.9% (active),-60.3% (active)
C[C@@]1(CO)[C@H](O)CC[C@@]2(C)[C@H]1CC[C@H]1C[C@@H]3C[C@@]12CC[C@@]3(O)COC(=O)CN,18.9%,43%,,24.7%,87.9%,74.8%,70.9%,,11.1%,33.5%
[Cl-].[Rh+3].c1ccc(-c2ccnc3c2ccc2c(-c4ccccc4)ccnc23)cc1.c1ccc(-c2ccnc3c2ccc2c(-c4ccccc4)ccnc23)cc1.c1ccc(-c2ccnc3c2ccc2c(-c4ccccc4)ccnc23)cc1,89.4%,91.1%,,-2.79% (active),84.8%,77.9%,69.8%,,95.7%,66.5%
COC1=CC(=O)c2c(O)c3c(c(O)c2C1=O)CC(C)(O)OC3 (centres undefined),14.3%,34.7%,,35.4%,-12.8% (active),86.9%,-0.531% (active),,-4.8% (active),
NC(=S)N/N=C/c1ncccc1O,12.1%,11.3%,,-8.61% (active),35.2%,47.3%,,,-27.4% (active),-11.2% (active)
Cn1ccc(=Nc2ccc(NC(=O)c3ccc(N=c4ccn(C)c5ccc([N+](=O)[O-])cc45)cc3)cc2)cc1,107%,,69.3%,87.9%,59.4%,91.4%,79.5%,100%,106%,64.8%
CCN(CC)CC(O)CNc1ccc(NCC2CO2)c2c1C(=O)c1ccccc1C2=O (centres undefined),-4.42% (active),-40.8% (active),,-4.14% (active),,22.5%,-1.52% (active),-40.4% (active),-1.62% (active),-59.1% (active)
O=C1C=CC(=O)N1c1ccccc1,45.2%,,99.5%,96.4%,,109%,,103%,97.7%,105%
CC(C)=CCCC(C)C1=C(O)C(=O)C(C)=CC1=O (centres undefined),-12.4% (active),-34.2% (active),,97.4%,,97.8%,-12.5% (active),94.4%,95%,-75.7% (active)
O=C1C=CC(=O)c2c(O)c(CO)c(CO)c(O)c21,83.3%,18.2%,,84.8%,64.9%,109%,98.3%,113%,97.2%,52.7%
Cc1ccc2cccc(OC(=O)Nc3cccc(C(F)(F)F)c3)c2n1,36.9%,,53.5%,83.7%,73%,108%,32.3%,100%,58.9%,58.2%
NC(=Nc1nc(-c2ccccn2)cc2ccccc12)c1ccccn1,6.67% (active),-11.3% (active),,-15.7% (active),27.1%,19.7%,29.3%,,-31.2% (active),-9.19% (active)
